# Experimental data published in PubChem BioAssay (Tox21).
# Values joined by “and” are separate entries in the source; they are usually repeats but may differ in a detail not shown here. Equal entries are not always repeated. Records with an inconclusive call do not appear. Entries that show only a call come without a potency. A structure can be active in one record and inactive in another. Active and inactive are the calls of the source. Unless noted, calls follow the shape of the dose curve; as a rule, active = well fitted curve in the direction sought with a large enough effect in the repeat runs; inconclusive = weak or mixed curves; inactive = no such curve, though single readings can be large; an effect the other way counts as inactive or inconclusive.
# Columns and labels:
# [1] = qHTS assay to identify small molecule agonists of the RXR signaling pathway - cell viability counter screen (AID 1159529); also: series mostly up to about 77 µM; nearly all actives have a fitted effect of over 50% in size
# In short: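 Compounds dissolved in DMSO were pinned onto HEK 293T cells carrying a beta-lactamase reporter under RXR-alpha control and incubated 16 hr. Cytotoxicity was then quantified by CellTiter-Glo luminescence.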
# [2] = qHTS assay to identify small molecule antagonists of the retinoid acid receptor (RAR) signaling pathway - cell viability counter screen (AID 1159551); also: nearly all actives have a fitted effect of over 35% in size
# In short: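 C3RL4 cells were seeded overnight at 37 C, then treated with compounds plus 1 uM (final) retinol for 6 h at 37 C. Viability was read as ATP by CellTiter-Glo luminescence after 30 min at room temperature.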
# [3] = qHTS assay to identify small molecule antagonists of the retinoic acid receptor (RAR) signaling pathway (AID 1159552; also: nearly all actives have a fitted effect of over 50% in size; also: potency is read from the fitted curve at half-maximal effect)
# In short: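 Test chemicals and DMSO controls were pin-transferred onto C3RL4 cells a day after seeding; retinol (1 uM final) followed at once. Luminescent reporter output was quantified after 6 hr of co-incubation and 30 min with detection reagent.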
# [4] = qHTS assay to identify small molecule agonists of the retinoic acid receptor (RAR) signaling pathway (AID 1159553)
# In short: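 C3RL4 cells carrying a RARE luciferase reporter were plated overnight at 37 C, then exposed to compounds in DMSO for 6 hr at 37 C and 5% CO2. Luminescence was read 30 min after luciferase reagent addition at room temperature.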
# [5] = qHTS assay to identify small molecule antagonists of the estrogen related receptor (ERR) signaling pathway from Tox21 library - cell viability counter screen (AID 1224834); also: nearly all actives have a fitted effect of over 30% in size; also: potency is read from the fitted curve at half-maximal effect
# In short: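 ERR reporter cells were plated 6 h before compound addition, then exposed to test compounds in DMSO for 17.5 h at 37 C. Viability was read as CellTiter-Fluor fluorescence after a 30-minute incubation at 37 C.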
# [6] = molecular target: Luciferin 4-monooxygenase (Photinus pyralis) (UniProt P08659); experiment: qHTS assay to identify small molecule inhibitors of firefly luciferase (AID 1224835); also: series mostly up to about 120 µM; nearly all actives have a fitted effect of over 25% in size
# In short: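 Biochemical qHTS: compounds run as interplate titrations against purified firefly enzyme, with D-luciferin and ATP each at its KM concentration. Light output recorded by CCD imaging.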
# [7] = qHTS assay to identify small molecule agonists of the constitutive androstane receptor (CAR) signaling pathway - cell viability counter screen (AID 1224836); also: series mostly up to about 92 µM; nearly all actives have a fitted effect of over 45% in size
# In short: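 23 h treatment, 37 C, 5% CO2. Cell line: HepG2 stably expressing hCAR with a CYP2B6-2.2kb construct. Co-treatment: PK11195, 0.75 uM final. Read-out: CellTiter-Fluor fluorescence intensity.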
# [8] = qHTS assay to identify small molecule antagonists of the constitutive androstane receptor (CAR) signaling pathway - cell viability counter screen (AID 1224837); also: series mostly up to about 92 µM; nearly all actives have a fitted effect of over 45% in size
# In short: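 HepG2 cells stably expressing hCAR and a CYP2B6-2.2kb reporter were plated and pre-incubated 4 hr at 37 C/5% CO2, then given compounds at 15 concentrations plus 50 nM CITCO (final). After 23 hr, viability was read by CellTiter-Fluor fluorescence.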
# [9] = molecular target: Nuclear receptor subfamily 1 group I member 3 (Homo sapiens) (UniProt Q14994); experiment: qHTS assay to identify small molecule antagonists of the constitutive androstane receptor (CAR) signaling pathway (AID 1224838); also: nearly all actives have a fitted effect of over 40% in size; also: potency is read from the fitted curve at half-maximal effect
# In short: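 HepG2 cells stably co-transfected with hCAR and a CYP2B6-2.2kb luciferase reporter were seeded 4 h before compound addition at 15 concentrations. Cells were stimulated with 50 nM CITCO (final) for 24 h at 37 C; luciferase luminescence was then read.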
# [10] = qHTS assay to identify small molecule antagonists of the estrogen related receptor signaling pathway with the pleiotropic PPARgamma coactivator (PGC) from Tox21 10K library - cell viability counter screen (AID 1224840; active = well fitted cell-killing curve with a large enough effect in the repeat runs, not every such curve was filed as active; also: nearly all actives have a fitted effect of over 40% in size)
# In short: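 PGC/ERR cells were seeded at 2,000 cells/well and left 6 hours at 37 C/5% CO2 before pin-tool addition of compounds in DMSO. After 17.5 hours at 37 C, CellTiter-Fluor was added and fluorescence read 30 minutes later.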
# [11] = molecular target: Thyrotropin receptor (Homo sapiens) (UniProt P16473); experiment: qHTS assay to identify small molecule agonists of the thyroid stimulating hormone receptor (TSHR) signaling pathway (AID 1224843; calls by dose curve; also: nearly all actives have a fitted effect of over 45% in size; also: potency is read from the fitted curve at half-maximal effect)
# In short: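 Steps: seed 800 TSHR-HEK293 cells per well; add test compound and hold 30 min at ambient temperature; dispense cAMP-d2 then anti-cAMP cryptate; incubate 1 h at ambient; measure fluorescence intensity.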
# [12] = molecular target: Nuclear receptor subfamily 1 group I member 3 (Homo sapiens) (UniProt Q14994); experiment: qHTS assay to identify small molecule agonists of the constitutive androstane receptor (CAR) signaling pathway (AID 1224839); also: nearly all actives have a fitted effect of over 15% in size; also: potency is read from the fitted curve at half-maximal effect
# In short: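 Compounds tested at 15 concentrations on HepG2 cells stably harbouring hCAR and CYP2B6-2.2kb reporter constructs, co-treated with PK11195 (0.75 uM final), 24 h at 37 C; luminescent reporter signal quantified.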
# [13] = qHTS assay to identify small molecule antagonists of the estrogen related receptor signaling pathway with the pleiotropic PPARgamma coactivator (PGC) from Tox21 10K library (AID 1224841; call rule not given here; also: series mostly up to about 92 µM; actives are mostly falling curves and most rising ones were filed inactive; nearly all actives have a fitted effect of over 50% in size)
# In short: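 PGC/ERR reporter cells were seeded at 2,000 cells/well and held 6 hours at 37 C/5% CO2 before pin-tool addition of compounds in DMSO. After 18 hours at 37 C, One-Glo was added and luminescence read after 30 minutes at room temperature.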
# [14] = qHTS assay to identify small molecule agonists of the estrogen related receptor signaling pathway with the pleiotropic PPARgamma coactivator (PGC) from Tox21 10K library (AID 1224842); also: nearly all actives have a fitted effect of over 15% in size
# In short: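 PGC/ERR reporter cell line, 2,000 cells per well, incubated 6 h at 37 C before 23 nL compound in DMSO was added. After 18 h at 37 C, One-Glo luminescence read following 30 min at room temperature.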
# Luciferin 4-monooxygenase (Photinus pyralis), sequence (P08659 whole entry, looked up): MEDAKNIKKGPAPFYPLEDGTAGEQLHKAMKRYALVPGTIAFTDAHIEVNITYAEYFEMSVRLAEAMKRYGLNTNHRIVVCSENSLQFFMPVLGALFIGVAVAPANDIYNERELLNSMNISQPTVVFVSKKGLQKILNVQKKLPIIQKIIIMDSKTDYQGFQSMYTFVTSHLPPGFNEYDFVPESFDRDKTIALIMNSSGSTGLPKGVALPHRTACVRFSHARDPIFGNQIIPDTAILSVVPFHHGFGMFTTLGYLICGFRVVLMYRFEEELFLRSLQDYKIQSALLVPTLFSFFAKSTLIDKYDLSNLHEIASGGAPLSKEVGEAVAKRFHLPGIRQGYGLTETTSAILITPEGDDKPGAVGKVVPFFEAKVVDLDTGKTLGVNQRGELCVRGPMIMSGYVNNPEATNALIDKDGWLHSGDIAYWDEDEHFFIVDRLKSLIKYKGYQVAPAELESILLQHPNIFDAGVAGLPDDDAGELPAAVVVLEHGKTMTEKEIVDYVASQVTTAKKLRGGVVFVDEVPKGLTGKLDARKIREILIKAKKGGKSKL
# Thyrotropin receptor (Homo sapiens), sequence (P16473 whole entry, looked up): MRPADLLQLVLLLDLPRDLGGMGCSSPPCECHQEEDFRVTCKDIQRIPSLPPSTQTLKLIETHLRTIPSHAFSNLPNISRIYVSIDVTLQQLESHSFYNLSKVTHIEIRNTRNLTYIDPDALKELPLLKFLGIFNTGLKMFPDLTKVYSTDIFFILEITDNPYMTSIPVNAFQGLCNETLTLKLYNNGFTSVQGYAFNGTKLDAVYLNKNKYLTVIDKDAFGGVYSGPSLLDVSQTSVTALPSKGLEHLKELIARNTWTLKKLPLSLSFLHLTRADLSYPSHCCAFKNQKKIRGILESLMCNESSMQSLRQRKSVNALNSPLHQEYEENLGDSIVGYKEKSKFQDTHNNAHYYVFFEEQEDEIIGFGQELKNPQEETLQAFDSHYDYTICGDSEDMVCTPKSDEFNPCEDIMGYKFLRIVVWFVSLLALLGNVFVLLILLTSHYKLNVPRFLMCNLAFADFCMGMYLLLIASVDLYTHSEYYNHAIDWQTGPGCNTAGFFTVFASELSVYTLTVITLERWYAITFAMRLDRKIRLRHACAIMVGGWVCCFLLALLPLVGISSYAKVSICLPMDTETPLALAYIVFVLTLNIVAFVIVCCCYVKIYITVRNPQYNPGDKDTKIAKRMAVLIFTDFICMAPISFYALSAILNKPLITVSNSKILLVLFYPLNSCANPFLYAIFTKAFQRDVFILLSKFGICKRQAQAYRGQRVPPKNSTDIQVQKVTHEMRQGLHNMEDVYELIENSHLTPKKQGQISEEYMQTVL
# Nuclear receptor subfamily 1 group I member 3 (Homo sapiens), sequence (Q14994 whole entry, looked up): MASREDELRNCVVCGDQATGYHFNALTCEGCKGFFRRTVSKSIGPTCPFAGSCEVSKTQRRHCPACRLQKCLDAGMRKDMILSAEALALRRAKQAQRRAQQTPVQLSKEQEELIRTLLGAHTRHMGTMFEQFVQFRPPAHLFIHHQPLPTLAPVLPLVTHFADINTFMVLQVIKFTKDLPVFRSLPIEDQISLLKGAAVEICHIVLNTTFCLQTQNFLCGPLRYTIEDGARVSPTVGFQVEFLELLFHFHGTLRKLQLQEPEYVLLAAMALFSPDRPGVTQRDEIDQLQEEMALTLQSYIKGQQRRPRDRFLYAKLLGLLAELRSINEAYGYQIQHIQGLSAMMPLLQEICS
Compound,Potency [1],Potency [2],Potency [3],Potency [4],Potency [5],Potency [6],Potency [7],Potency [8],Potency [9],Potency [10],Potency [11],Potency [12],Potency [13],Potency [14]
Cc1ccccc1,inactive,inactive,inactive,inactive,inactive,inactive,inactive,inactive,inactive,inactive,inactive,,,
C1CCNCC1,inactive,inactive,inactive,inactive,inactive,inactive,inactive,inactive,,inactive,inactive,,,
CCCCCCCCP(=O)(O)O,inactive,inactive,inactive,inactive,inactive,inactive,inactive,inactive,,inactive,inactive,,,
O=C(Cl)OCCOCCOC(=O)Cl,inactive,inactive,12.2 µM (active),inactive,inactive,inactive,inactive,inactive,30.6 µM (active),inactive,inactive,inactive,inactive,inactive
CCCN(CCC)c1c([N+](=O)[O-])cc(C(C)C)cc1[N+](=O)[O-],inactive,inactive,inactive,inactive,inactive,inactive,inactive,inactive,inactive and 1 nM (active),,6.71 µM (active) and 12.2 µM (active),33.6 µM (active) and inactive,,
CCCCC1C(=O)NC(=O)N(C2CCCCC2)C1=O (centres undefined),inactive,inactive,inactive,inactive,inactive,inactive,inactive,inactive,inactive,inactive,,inactive,,
O=P(OCC(Br)CBr)(OCC(Br)CBr)OCC(Br)CBr (centres undefined),inactive,inactive,inactive,inactive,49.2 µM (active) and 51.7 µM (active),inactive,,,inactive,inactive,inactive,,,
CC(C)(c1ccccc1)c1cc(-n2nc3ccccc3n2)c(O)c(C(C)(C)c2ccccc2)c1,inactive,inactive,inactive,inactive,inactive,,inactive,inactive,inactive,inactive,inactive,,,
CCCCCCCCCCCCN(C)C,inactive,inactive,inactive,inactive,inactive,,inactive,inactive,inactive,inactive,inactive,inactive,inactive,inactive
CCC1(CCC(C)C)C(=O)NC(=O)NC1=O,inactive,inactive,inactive,inactive,inactive,inactive,inactive,inactive,inactive,inactive,,inactive,,
CCOC(C(=O)OCCN(C)C)(c1ccccc1)c1ccccc1,inactive,inactive,inactive,inactive,inactive,inactive,inactive,inactive,inactive,,,,inactive,inactive
CCCCC(CC)CO[N+](=O)[O-] (centres undefined),inactive,inactive,inactive,inactive,inactive,inactive,inactive,inactive,,inactive,inactive,,,
CC(C)(C)OOC(C)(C)CCC(C)(C)OOC(C)(C)C,inactive,inactive,inactive,inactive,inactive,,inactive,inactive,inactive,inactive,inactive,inactive,inactive,inactive
O=C(N[C@H]1CN2CCC1CC2)c1ccc2c(c1)OCCO2,inactive,inactive,inactive,inactive,inactive,inactive,,inactive,inactive,inactive,inactive,inactive,inactive,inactive
C=CCc1ccc(OC(=O)Cc2ccccc2)c(OC)c1,inactive,inactive,inactive,inactive,inactive,,inactive,inactive,inactive,inactive,,inactive,,
NP(N)(=O)NC(=O)c1ccc(F)cc1,inactive,inactive,inactive,inactive,inactive,inactive,inactive,inactive,,inactive,inactive,,inactive,inactive
COCc1cnc(C2=NC(C)(C(C)C)C(=O)N2)c(C(=O)O)c1 (centres undefined),inactive,inactive,inactive,inactive,inactive,inactive,inactive,inactive,inactive,inactive,inactive,inactive,,
CNC(=O)Oc1cccc(N=CN(C)C)c1,inactive,inactive,inactive,inactive,inactive,,inactive,inactive,inactive,inactive,inactive,inactive,,
CC(C)CCON=O,inactive,inactive,inactive,inactive,inactive,inactive,inactive,inactive,inactive,inactive,inactive,inactive,,
C=C(C)C(=O)OCCCCOC(=O)C(=C)C,inactive,inactive,inactive,inactive,inactive,,inactive,inactive,inactive,inactive,inactive,inactive,inactive,inactive
Nc1ccccc1C(=O)OCC(O)CO (centres undefined),inactive,inactive,inactive,inactive,inactive,inactive,inactive,inactive,inactive,inactive,inactive,inactive,,
